Assay outcomes (PubChem)
In the library only some 10% were active in any assay of this set; here they are far more common.
G9a inh – qHTS Assay for Inhibitors of Histone Lysine Methyltransferase G9a | Potency, µM (series often up to 102 µM), inactives show at the highest dose activity, negative = inhibition, most hits filed as inhibitors | hit rate 8.8% among 350,000 | Histone-lysine N-methyltransferase EHMT2 (Homo sapiens), Q96KQ7 | AID 504332, 2011 | G9a H3K9 monomethylation, AlphaScreen, 2 h; also: % is scaled to controls: 0 for no effect and ±100 for the full control effect; nearly all actives have a fitted effect of over 75% in size
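G9a (20 nM) was preincubated 15 min with compound, then reacted 2 h at room temperature with 500 nM biotin-H3K9 peptide and 20 µM SAM. Monomethyl-H3K9 detected by AlphaScreen using anti-H3K9me1 antibody.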
HP1b binding inh – HTS for Inhibitors of HP1-beta Chromodomain Interactions with Methylated Histone Tails. Chromobox protein homolog 1 (Homo sapiens), P83916. hit rate 0.56% among 390,000. Potency, µM (doses to about 114 µM), inactives show at the highest dose activity change, negative = inhibition, most hits filed as inhibitors. AID 540317, 2011. AlphaScreen HP1-beta / biotin-H3K9me3 peptide binding; also: nearly all actives have a fitted effect of over 70% in size
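Compound inhibition of the preformed complex between 50 nM HP1-beta and 50 nM biotinylated H3K9me3 peptide was read by AlphaScreen. Buffer was PBS pH 7.4 with 0.01% Tween-20. Incubations ran 30 min at room temperature, with 10 ug/mL donor/acceptor beads.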
BAZ2B inh – qHTS Assay for Inhibitors of BAZ2B. hit rate 4.4% among 360,000. AlphaScreen BAZ2B-H3K14Ac peptide displacement. Bromodomain adjacent to zinc finger domain protein 2B (Homo sapiens), Q9UIF8. Potency, µM (doses to about 114 µM), for the others: at the top dose activity change, negative = inhibition, actives largely listed as inhibitors. AID 504333, 2011; also: % is scaled to controls: 0 for no effect and ±100 for the full control effect; nearly all actives have a fitted effect of over 60% in size
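Multi-concentration screen (max 110 uM) measuring displacement of acetylated histone H3 peptide from BAZ2B by AlphaScreen, using 50 nM protein, 50 nM peptide and 10 ug/mL streptavidin donor plus Ni-chelate acceptor beads.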
JMJD2A Tudor – qHTS Assay for Inhibitors of JMJD2A-Tudor Domain | AlphaScreen JMJD2A-Tudor / H3K4me3 peptide binding | Lysine-specific demethylase 4A (Homo sapiens), O75164 | Potency, µM (doses to about 114 µM), inactives show at the highest dose activity change, negative = inhibition, usual class: inhibitors | hit rate 4.4% among 390,000; also: % is scaled to controls: 0 for no effect and ±100 for the full control effect; nearly all actives have a fitted effect of over 50% in size
L3MBTL1 inh – qHTS Assay for the Inhibitors of L3MBTL1 | Lethal(3)malignant brain tumor-like protein 1 (Homo sapiens), Q9Y468 | AlphaScreen L3MBTL1–H3K9me1 peptide binding | Potency, µM (doses to about 57.1 µM), inactives show top-dose activity, negative = inhibition, usual class: inhibitors | hit rate 0.66% among 230,000 | AID 485360, 2010; also: % is scaled to controls: 0 for no effect and ±100 for the full control effect; nearly all actives have a fitted effect of over 60% in size
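Displacement of a biotinylated histone H3(1-15) peptide monomethylated at Lys9 (75 nM) from L3MBTL1 (50 nM) was measured by AlphaScreen after a 30 min room-temperature compound incubation; cefsulodin titration served as intraplate control.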
GLS inh – qHTS for Inhibitors of Glutaminase (GLS); Glutaminase kidney isoform, mitochondrial (Homo sapiens), O94925; GLS enzymatic activity, qHTS titration; Potency, µM (series often up to 45.5 µM), without a hit: top-dose activity change, negative = inhibition, actives largely listed as inhibitors; hit rate 0.21% among 410,000; also: % is scaled to controls: 0 for no effect and ±100 for the full control effect
Target sequence (O94925 whole entry, looked up, canonical isoform): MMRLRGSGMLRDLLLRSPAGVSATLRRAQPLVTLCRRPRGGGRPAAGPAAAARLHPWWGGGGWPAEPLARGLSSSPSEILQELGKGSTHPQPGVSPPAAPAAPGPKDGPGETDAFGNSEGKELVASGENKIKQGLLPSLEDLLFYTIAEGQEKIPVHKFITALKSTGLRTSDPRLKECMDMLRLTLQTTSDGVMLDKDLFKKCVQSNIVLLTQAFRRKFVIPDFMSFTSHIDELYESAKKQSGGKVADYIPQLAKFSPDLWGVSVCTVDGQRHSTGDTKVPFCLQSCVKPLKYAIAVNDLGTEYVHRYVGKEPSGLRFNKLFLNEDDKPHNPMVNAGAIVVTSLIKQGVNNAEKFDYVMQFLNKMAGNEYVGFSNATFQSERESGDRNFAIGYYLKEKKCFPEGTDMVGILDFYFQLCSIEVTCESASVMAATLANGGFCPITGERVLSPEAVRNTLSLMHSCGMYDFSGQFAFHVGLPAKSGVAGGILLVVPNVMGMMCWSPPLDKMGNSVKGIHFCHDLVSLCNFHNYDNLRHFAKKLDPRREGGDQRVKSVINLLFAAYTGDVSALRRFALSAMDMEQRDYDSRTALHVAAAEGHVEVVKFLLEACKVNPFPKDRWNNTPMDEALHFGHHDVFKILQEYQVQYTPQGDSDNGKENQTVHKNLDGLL
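Glutamate formation by hKGA was monitored fluorometrically using coupled glutamate oxidase, HRP and Amplex Red. Substrate was added as 1 mM L-glutamine solution; incubation was 30 min at RT after an initial read.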
The depositor's hits bear a star; ? = inconclusive; / = not tested or not shown; ! = a repeat was not active; [ ] = remark or other dose. Calls follow the shape of the dose curve; as a rule, active = well fitted curve in the direction sought with a large enough effect; inconclusive = small, poorly fitted or top-dose-only effect, or another doubt; inactive = no such curve, though single readings can be large; an effect the other way counts as inactive or inconclusive. Potency is read from the fitted curve at half-maximal effect.

SMILES | G9a inh | HP1b binding inh | BAZ2B inh | JMJD2A Tudor | L3MBTL1 inh | GLS inh
CN1CCN(C(=S)c2cn(CCOc3ccccc3F)c3ccccc23)CC1 | 35µM* | ? | ? | 50µM* | -7% | -22%
Cc1c(Cl)cccc1NC(=O)C(=O)NCCc1csc(-c2cccc(F)c2)n1 | -1%[59 µM] | 14%[57 µM] | 1% | -10% | / | -6%
CCCCCCCCCCCCC/C=C/[C@@H](O)[C@H](CO)N(C)C | 21%[59 µM] | / | / | / | / | /
CC(=O)N1CCN(c2ccc(Nc3ncnc4c3oc3ccccc34)cc2)CC1 | ? | 3% | ? | -27% | -13% | 47%
Cn1ccnc1C(O)c1cc(C(C)(C)C)c(O)c(C(C)(C)C)c1 (stereo not given) | 50µM* | 22% | ? | ? | -8% | ?
CCCOc1ccc(-c2cccc(NS(=O)(=O)c3ccc(CC)cc3)c2)nn1 | -1%[59 µM] | -8%[57 µM] | -9% | -30% | / | -1%
CCCOc1ccc(C(=O)Nc2cc3c(cc2N2CCOCC2)n(C)c(=O)n3C)cc1 | 36%[59 µM] | 41% | 4% | 2% | / | -5%
COC(=O)[C@@H](c1ccccc1Cl)N1CCc2sccc2C1 | -2%[59 µM] | / | / | / | / | /
CCN1CCN(Cc2ccc(NC(=O)c3cc(NC(=O)C(=O)c4c[nH]c5ccccc45)cc(OC)c3)cc2C(F)(F)F)CC1 | 1%[12.7 µM] | ? | 40µM* | 35µM* | / | 1%
Cc1oc(-c2cccc3ccccc23)nc1CN1CCN(c2ncnc3ccccc23)CC1 | 45µM* | ? | ? | ? | -13% | 3%
N[C@@H](Cc1ccc(O)c(O)c1)C(=O)O | 20µM* | 20µM* | / | 40µM* | / | ?
CCCOc1ccccc1-c1nc2n[nH]nc2c(=O)[nH]1 | 14µM*! | 41% | / | -1% | / | 14%
CN(C)S(=O)(=O)N(CC(=O)NCCSCc1ccccc1Cl)c1ccccc1 | 5%[59 µM] | 0% | -4% | -14% | / | -10%
CCOc1ccc(C2C3=C(CCCC3=O)Nc3ccc4ncccc4c32)cc1 (stereo not given) | / | 38% | -15% | -22% | / | 12%
COc1ccc(NC(=O)COc2ccc3c(C)cc(=O)oc3c2)cc1S(=O)(=O)N1CCCCC1 | 11µM* | 22% | 8% | -17% | -4% | 0%
CCN1CCOC(=O)C1CC(=O)Nc1cc(C)cc(C)c1 (stereo not given) | 3.5µM* | 28% | -12% | -15% | / | 1%
CC(=O)Nc1nc2n(n1)C(c1ccc(F)cc1)C=C(c1ccccc1)N2 (stereo not given) | 8.9µM* | 25% | 22µM* | ? | -28% | ?
Cc1c(-c2n[nH]c(=S)n2-c2ccc(C(F)(F)F)cc2)nnn1-c1ccccc1 | 10µM* | -6% | -2% | ? | 5% | 20%
CCOC(=O)/C=C(\C)Sc1cc(O)c2ccccc2c1O | 2.5µM* | 7.9µM* | 28µM* | 7.9µM* | ? | -15%
O=C(O)COCc1nc2ccccc2[nH]1 | 79µM* | 20% | -20% | -27% | 8% | -3%
CSc1ccccc1-c1nnc(NC(=O)Cc2ccccc2)o1 | 44%[59 µM] | 45% | -13% | 3% | / | -1%
Cc1ccc(NC(=O)C(=O)NCC(c2cccnc2)N2CCN(Cc3ccccc3)CC2)cc1F (stereo not given) | ? | 21% | 0% | -15% | / | -4%
CCOc1ccc(NC(=O)c2c(NC(=O)Cc3ccccc3)sc3c2CCCC3)cc1 | 13%[59 µM] | 28% | -1% | -10% | / | 0%
N[C@H](Cc1ccc(O)cc1)C(=O)O | 30%[59 µM] | / | / | / | / | /
Cc1cc(/N=C/C=C2\N(C)c3ccccc3C2(C)C)n(CCC#N)n1 | 50µM* | 0% | ? | ? | -10% | 29%
SMILES | G9a inh | HP1b binding inh | BAZ2B inh | JMJD2A Tudor | L3MBTL1 inh | GLS inh
COc1cccc(N2CC(NC(=O)CCCc3ccccc3)CC2=O)c1 (stereo not given) | -10%[59 µM] | 27% | -1% | -8% | / | -7%
O=C(CN1CCCCC1)N/N=C/c1ccc(Cl)cc1 | 27% | 43% | ? | -7% | -12% | -3%
COc1ccc(NC(=O)C2=C(C)Nc3nc(SCc4ccc(C)cc4C)nn3C2c2cccc(OC)c2OC)cc1 (stereo not given) | 5%[59 µM] | 20% | -12% | 5% | / | -2%
O=C(NCc1n[nH]c(=S)n1-c1ccc(Cl)c(Cl)c1)c1cccs1 | ? | 19% | ? | -14% | / | -3%
COc1cc(/C=C2\SC(=S)N(N3CCOCC3)C2=O)cc(OC)c1OC | 13µM* | 10% | 12% | -19% | 23% | -4%
COc1ccc(Nc2nnc(SCC(=O)NC3CC3)s2)cc1 | -15%[12.7 µM] | 28% | -6% | -16% | -4% | 10%
CCc1ccc(NS(=O)(=O)c2ccc(-c3cc(C)no3)cc2)cc1 | -10%[59 µM] | 40% | -1% | -10% | / | -6%
COc1cccc(C(=O)Nc2ccc(C)cc2)c1 | 8%[12.7 µM] | 41% | 3% | -6% | -10%[11.4 µM] | -4%
CCOC(=O)N1CC=C2C(C#N)=C(N)C(C#N)(C#N)[C@H](c3ccccc3OCC)[C@H]2C1 | -18%[12.7 µM] | 45% | -29% | -14% | / | -3%
Cc1nn(-c2ccccc2)c(-n2cccc2)c1C(=O)N1CCN(c2ccccc2)CC1 | 3%[59 µM] | 17% | -29% | -11% | / | 11%
Cc1ccc(-n2c(COCC(=O)O)nc3cccnc32)cc1 | 21%[59 µM] | 32% | -14% | -15% | / | 1%
CCN(CC)c1ccc(NC(=O)COC(=O)CCC(=O)c2cccs2)cc1 | -15%[2.33 µM] | ? | 45µM* | ? | -18% | 18%
Cc1ccc(C)c(OCCCC(=O)NC2CCCCC2)c1 | -1% | 38% | 11% | -10% | 3% | -15%
